# From PubChem BioAssay (EPA / NIEHS)
# Calls of active or inactive are those of the source. How the source made its calls: active means hit-call score of the fitted dose curve at least 0.9, where 1 is the maximum; inactive means score below 0.9.
# Read-out: Glutamate-cysteine ligase regulatory (GCLM), GCLM (gene 2730)
# Assay: LTEA_HepaRG_GCLM: Life Technologies and Expression Analysis (LTEA) Assay for Glutamate-cysteine ligase regulatory (GCLM) using HepaRG (AID 2283500)
# Settings: mRNA level, 48 h; actives raise or lower the signal
# Method: LTEA_HepaRG is a cell based, multiplexed-readout assay that uses HepaRG, a human liver cell line, with measurements taken at 48 hours after chemical dosing on a 96-well plate.LTEA_HepaRG_GCLM is one of 102 assay component(s) measured in the LTEA HepaRG cell culture assay. It is a marker of Cell proliferation, survival, death.Data from the assay component LTEA_HepaRG_GCLM was analyzed into 1 endpoint. This assay endpoint, LTEA_HepaRG_GCLM, was analyzed with bidirectional fitting relative to DMSO as the negative control and baseline of activity. Using a type of inducible reporter, measures of mRNA induction for gain or loss-of-signal activity can be used to understand regulation of transcription factor activity. To generalize the intended target to other relatable targets, this assay endpoint is annotated to the ligase intended target family, where the subfamily is C-N ligase.
# A total of 1060 chemcials from the ToxCast library were tested in eight-point concentration-response experiments. Cell culture and cytotoxicity assays were conducted at Thermo Fisher Scientific's Custom Services facility (Madison, WI). A single lot of human HepaRG cells (Thermo Fisher Scientific, Frederick, MD) was used for the cell culture experiments. 96-well format collagen type I coated plates of human HepaRG cells were prepared using established methods. Briefly, cryopreserved HepaRG cells were thawed, plated at a density of approximately 100,000 cells/well in HepaRG Thaw, Plate, and General Purpose media (HPRG770, Thermo Fisher Scientific), and incubated for 48 hours. 0.5% DMSO was selected as vehicle control to balance the requisite need of DMSO in HepaRG cultures to maintain differentiation (for example, baseline metabolism, proportions of hepatocytes vs. cholangiocytes), while enabling further hepatic receptor pathway activation (for example, PXR and CAR) in response to chemical exposure. 48 hours after plating, the culture medium was replaced with HepaRG Serum-Free Incudtion Media. Cells were exposed to each test chemical in duplicate and maintained in CO2 incubators for another 48 hours. Chemical plates were thawed to room temperature and 200x concentrations of treatment groups were prepared. 8-point conentration-reponse curves were made with the highest exposure at 100 uM, followed by half-log dilutions, all in 0.5% DMSO. Each test plate contained variouse controls, induction positive controls (1mM phenobarbital), cytotoxicity positive controls ([…] aflatoxin B1), vehicle controls (0.5% DMSO), and total lysis controls (0.5% DMSO). Cell morphology images were taken using an Essen IncuCyte FLR automated microscope, with six 96-well plates imaged in about 24 minutes. Images were captured and exported and JPEG files. Spent culture media was transfered to black-well plates for the LDH assay, and remaining media was sorted at -80 C for later use. Cells were treated with RLT buffer and frozen until shipped for gene expression analysis. Total RNA was isolated from the cell suspension in 75 uL of Buffer RLT (Qiagen, Germantown, MD 20874) by Quintiles/Expression Analysis (Durham, NC) using a custom isolation procedure. Total RNA from each plate well was transferred to a preamplification plate. Fluidigm's 96.96 Dynamic ArrayTM (Fluidigm, Amsterdam, the Netherlands) technology was used for gene expression analyses by quantitative reverse transcription polymerase chain reaction (qRT-PCR, performed by Quintiles/Expression Analysis, Durham, NC)89. Standard TaqManTM Assays (Applied Biosystems/ThermoFisher Scientific, Foster City, CA) were used to assess the expression of 93 genes selected based on their selectivity and sensitivity to important hepatic receptors known to be modulated by environmental chemicals; importance in human hepatocyte functionality; and hepatotoxicity. […]
SMILES,outcome,AC50
CCCCCCCCCCCCCCC,inactive,
O=C1NS(=O)(=O)c2ccccc21,inactive,
O=C(CCCN1CCC(O)(c2ccc(Cl)cc2)CC1)c1ccc(F)cc1,,71.9 µM (active)
CCCCC(CC)C(=O)O (stereo unspecified),inactive,
Cc1[nH]nc2c1N=C(c1ccccc1Cl)c1cc([N+](=O)[O-])ccc1N2,inactive,
CS(=O)(=O)c1ccc([C@@H](CC2CCCC2)C(=O)Nc2cnccn2)cc1Cl,,50 µM (active)
N=C(N)c1ccc(OCCCCCOc2ccc(C(=N)N)cc2)cc1,inactive,
OCC(CO)(CBr)CBr,inactive,
CN(C)CCOC(c1ccccc1)c1ccccc1,inactive,
CCCCc1oc2ccccc2c1C(=O)c1cc(I)c(OCCN(CC)CC)c(I)c1,,61.8 µM (active)
CC(=O)Nc1ccc(O)cc1,inactive,
CCCCC=O,inactive,
O=C(c1ccccc1)c1ccccc1,inactive,
CCCCCCCCCCCCOS(=O)(=O)O,inactive,
CN(Cc1cnc2nc(N)nc(N)c2n1)c1ccc(C(=O)N[C@@H](CCC(=O)O)C(=O)O)cc1,inactive,
CCC(C)c1ccccc1O (stereo unspecified),inactive,
